# Records with an inconclusive call do not appear. A number with no mark means an inactive call. Calls of active or inactive are those of the source. Unless noted, calls follow the shape of the dose curve; as a rule, active = well fitted curve in the direction sought with a large enough effect in the repeat runs; inconclusive = weak or mixed curves; inactive = no such curve, though single readings can be large; an effect the other way counts as inactive or inconclusive.
# Columns and labels:
# [1] = target: Cytochrome P450 2D6 (Homo sapiens) (UniProt P10635); experiment: Cytochrome P450 family 2 subfamily D member 6 (CYP2D6) small molecule antagonists: luciferase biochemical (cell-free) qHTS assay (AID 1645840); also: nearly all actives have a fitted effect of over 55% in size; also: potency is read from the fitted curve at half-maximal effect
# Outline: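 P450-Glo luminescent screen: recombinant CYP2D6 enzyme–proluciferin substrate mix preincubated with compound 10 min at room temperature, then NADPH regeneration added for 1 h at room temperature. Detection reagent added for 20 min; luciferin light read as relative luminescence units.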
# [2] = target: Cytochrome P450 2C9 (Homo sapiens) (UniProt P11712); experiment: Cytochrome P450 family 2 subfamily C member 9 (CYP2C9) small molecule antagonists: luciferase biochemical (cell-free) qHTS assay (AID 1645842); also: nearly all actives have a fitted effect of over 55% in size; also: potency is read from the fitted curve at half-maximal effect
# Outline: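 Luminescence, after 20 min with luciferin detection reagent, reflected CYP2C9 turnover during a 1 h NADPH-driven reaction at 37C. Enzyme-substrate mix contained 0.4% bovine serum albumin and was preincubated with compound 10 min at room temperature.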
# [3] = target: Glutathione peroxidase 1 (Homo sapiens) (UniProt P07203); experiment: Primary qHTS Assay for Inhibitors of Recombinant Selenoprotein Glutathione Peroxidase 1 (GPX1) (AID 1845191; active = well fitted curve in the direction sought with a large enough effect; an effect the other way counts as inactive or inconclusive; also: nearly all actives have a fitted effect of over 65% in size)
# Outline: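 10 nM GPX1 + cpd, 30 min RT; start w/ 1 mM GSH, 0.5 mM cumene hydroperoxide, 0.5 mM NADPH, 100 nM GR, 0.01% BSA; buffer 50 mM Tris-HCl pH 7.5, 2 mM EDTA, 150 mM NaCl; Fl 340/450, 0 & 15 min.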
# [4] = target: Phospholipid hydroperoxide glutathione peroxidase GPX4 (Homo sapiens) (UniProt P36969); experiment: Primary qHTS Assay for Inhibitors of Recombinant Selenoprotein Glutathione Peroxidase 4 (GPX4) (AID 1845192; active = well fitted curve in the direction sought with a large enough effect; an effect the other way counts as inactive or inconclusive; also: nearly all actives have a fitted effect of over 65% in size)
# Outline: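 NADPH consumption, followed by fluorescence at 340/450 nm between 0 and 15 min, reports GPX4 activity via coupled glutathione reductase (100 nM). Enzyme 200 nM was pre-exposed to compound 30 min; 0.5 mM cumene hydroperoxide and 1 mM GSH served as substrates.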
# [5] = target: Rap guanine nucleotide exchange factor 3 (Homo sapiens) (UniProt O95398); experiment: Confirmatory qHTS for antagonist of cAMP-regulated guanine nucleotide exchange factor 3 (EPAC1) (AID 1645880; active = well fitted curve in the direction sought with a large enough effect; an effect the other way counts as inactive or inconclusive; also: nearly all actives have a fitted effect of over 55% in size)
# Outline: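 Nucleotide exchange uses 100 nM EPAC1, 250 nM RAP1B-BODIPY-GDP and 50 uM GDP, with compounds in a concentration-titration series. After 5 min at room temperature, fluorescence (480 nm ex/540 nm em) is read every 5 min for 30 min. Data are normalized to control ATA and DMSO.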
# [6] = target: Rap guanine nucleotide exchange factor 3 (Homo sapiens) (UniProt O95398); experiment: Confirmatory qHTS for agonist of cAMP-regulated guanine nucleotide exchange factor 3 (EPAC1) (AID 1645881; active = well fitted curve in the direction sought with a large enough effect; an effect the other way counts as inactive or inconclusive;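 also: EPAC1 catalysed release of BODIPY-GDP from Rap1B seen as fluorescence loss; nearly all actives have a fitted effect of over 75% in size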)
# [7] = target: Rap guanine nucleotide exchange factor 4 (Homo sapiens) (UniProt Q8WZA2); experiment: Confirmatory qHTS for agonist of cAMP-regulated guanine nucleotide exchange factor 4 (EPAC2) (AID 1645884; active = well fitted curve in the direction sought with a large enough effect; an effect the other way counts as inactive or inconclusive;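 also: nucleotide exchange releases bodipy-GDP from Rap1 and this lowers its fluorescence; nearly all actives have a fitted effect of over 65% in size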)
# [8] = target: Rap guanine nucleotide exchange factor 4 (Homo sapiens) (UniProt Q8WZA2); experiment: Confirmatory qHTS for antagonist of cAMP-regulated guanine nucleotide exchange factor 4 (EPAC2) (AID 1645885; active = well fitted curve in the direction sought with a large enough effect; an effect the other way counts as inactive or inconclusive; also: nearly all actives have a fitted effect of over 25% in size)
# [9] = target: Rap guanine nucleotide exchange factor 3 (Homo sapiens) (UniProt O95398); experiment: Counterscreen qHTS for antagonist of cAMP-regulated guanine nucleotide exchange factor 3 (EPAC1) (AID 1645888; active = well fitted curve in the direction sought with a large enough effect; an effect the other way counts as inactive or inconclusive;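 also: fluorescence loss as bound BODIPY-GDP is released from Rap1B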)
# Outline: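 Rap1B-BODIPY-GDP 250 nM + GDP 50 uM; cpds 7-pt, final 9.74 nM–152 uM (activator mode) or from 7.32 nM upwards (inhibitor mode); RT; FI 480/540 nm at 5 and 30 min, then ± cAMP, reread.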
# Sequence of Glutathione peroxidase 1 (Homo sapiens) (P07203 whole entry, looked up): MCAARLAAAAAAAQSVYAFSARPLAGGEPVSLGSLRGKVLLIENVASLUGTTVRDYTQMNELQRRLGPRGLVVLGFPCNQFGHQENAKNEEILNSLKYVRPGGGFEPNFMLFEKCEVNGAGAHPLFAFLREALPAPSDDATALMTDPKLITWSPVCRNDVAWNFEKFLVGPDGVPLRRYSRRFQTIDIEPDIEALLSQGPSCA
# Sequence of Cytochrome P450 2C9 (Homo sapiens) (P11712 whole entry, looked up): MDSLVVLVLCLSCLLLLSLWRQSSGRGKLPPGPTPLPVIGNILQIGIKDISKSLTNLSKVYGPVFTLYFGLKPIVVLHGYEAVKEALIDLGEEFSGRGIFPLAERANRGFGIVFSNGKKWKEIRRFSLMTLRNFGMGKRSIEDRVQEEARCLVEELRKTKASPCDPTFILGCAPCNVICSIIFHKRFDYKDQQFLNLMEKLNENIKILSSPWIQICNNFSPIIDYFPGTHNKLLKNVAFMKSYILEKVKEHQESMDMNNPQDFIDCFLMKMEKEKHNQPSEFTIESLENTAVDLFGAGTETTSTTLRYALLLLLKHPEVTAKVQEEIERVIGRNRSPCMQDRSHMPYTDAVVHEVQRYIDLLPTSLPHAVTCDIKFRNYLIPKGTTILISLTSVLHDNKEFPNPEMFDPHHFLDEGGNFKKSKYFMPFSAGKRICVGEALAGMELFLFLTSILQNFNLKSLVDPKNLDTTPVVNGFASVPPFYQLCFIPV
# Sequence of Cytochrome P450 2D6 (Homo sapiens) (P10635 whole entry, looked up): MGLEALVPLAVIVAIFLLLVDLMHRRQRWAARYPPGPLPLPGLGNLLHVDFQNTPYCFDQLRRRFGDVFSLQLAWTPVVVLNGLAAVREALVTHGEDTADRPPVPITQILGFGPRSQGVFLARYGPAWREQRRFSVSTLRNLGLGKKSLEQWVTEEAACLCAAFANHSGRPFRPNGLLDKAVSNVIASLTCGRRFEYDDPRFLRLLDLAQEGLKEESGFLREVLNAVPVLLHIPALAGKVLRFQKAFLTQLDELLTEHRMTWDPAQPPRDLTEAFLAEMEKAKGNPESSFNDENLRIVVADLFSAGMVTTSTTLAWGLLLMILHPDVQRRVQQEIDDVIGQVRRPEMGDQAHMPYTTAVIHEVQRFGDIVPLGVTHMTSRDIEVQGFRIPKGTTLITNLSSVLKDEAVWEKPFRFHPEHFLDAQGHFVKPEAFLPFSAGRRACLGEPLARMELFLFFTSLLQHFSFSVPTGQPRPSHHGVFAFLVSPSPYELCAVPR
# Sequence of Rap guanine nucleotide exchange factor 3 (Homo sapiens) (O95398 whole entry, looked up): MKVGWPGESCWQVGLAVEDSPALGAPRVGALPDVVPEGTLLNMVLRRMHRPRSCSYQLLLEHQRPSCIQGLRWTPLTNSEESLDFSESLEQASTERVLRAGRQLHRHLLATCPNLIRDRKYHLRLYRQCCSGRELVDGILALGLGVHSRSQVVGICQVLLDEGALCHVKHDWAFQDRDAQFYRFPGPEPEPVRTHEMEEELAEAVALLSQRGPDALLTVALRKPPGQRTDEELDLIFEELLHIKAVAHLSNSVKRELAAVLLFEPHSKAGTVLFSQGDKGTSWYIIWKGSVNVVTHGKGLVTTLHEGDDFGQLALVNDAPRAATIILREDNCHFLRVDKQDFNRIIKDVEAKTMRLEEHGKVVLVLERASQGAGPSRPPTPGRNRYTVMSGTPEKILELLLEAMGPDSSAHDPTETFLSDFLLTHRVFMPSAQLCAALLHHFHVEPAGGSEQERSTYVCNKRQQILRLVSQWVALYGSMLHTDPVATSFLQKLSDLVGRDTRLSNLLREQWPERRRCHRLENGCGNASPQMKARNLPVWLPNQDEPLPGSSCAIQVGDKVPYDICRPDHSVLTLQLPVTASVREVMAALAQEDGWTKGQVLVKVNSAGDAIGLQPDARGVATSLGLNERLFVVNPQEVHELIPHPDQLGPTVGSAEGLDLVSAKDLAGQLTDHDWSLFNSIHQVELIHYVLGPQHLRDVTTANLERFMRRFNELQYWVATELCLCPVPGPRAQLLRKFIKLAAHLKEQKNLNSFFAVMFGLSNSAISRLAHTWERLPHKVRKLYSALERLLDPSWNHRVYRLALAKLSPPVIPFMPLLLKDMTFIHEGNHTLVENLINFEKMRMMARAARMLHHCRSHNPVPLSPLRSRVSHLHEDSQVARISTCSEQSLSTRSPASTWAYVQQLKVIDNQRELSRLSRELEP
# Sequence of Phospholipid hydroperoxide glutathione peroxidase GPX4 (Homo sapiens) (P36969 whole entry, looked up): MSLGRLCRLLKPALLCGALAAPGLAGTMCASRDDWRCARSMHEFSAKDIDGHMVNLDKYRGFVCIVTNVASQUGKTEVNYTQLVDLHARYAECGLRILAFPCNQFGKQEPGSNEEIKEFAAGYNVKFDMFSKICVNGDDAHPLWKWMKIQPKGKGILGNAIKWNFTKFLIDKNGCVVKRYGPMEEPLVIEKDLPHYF
# Sequence of Rap guanine nucleotide exchange factor 4 (Homo sapiens) (Q8WZA2 whole entry, looked up): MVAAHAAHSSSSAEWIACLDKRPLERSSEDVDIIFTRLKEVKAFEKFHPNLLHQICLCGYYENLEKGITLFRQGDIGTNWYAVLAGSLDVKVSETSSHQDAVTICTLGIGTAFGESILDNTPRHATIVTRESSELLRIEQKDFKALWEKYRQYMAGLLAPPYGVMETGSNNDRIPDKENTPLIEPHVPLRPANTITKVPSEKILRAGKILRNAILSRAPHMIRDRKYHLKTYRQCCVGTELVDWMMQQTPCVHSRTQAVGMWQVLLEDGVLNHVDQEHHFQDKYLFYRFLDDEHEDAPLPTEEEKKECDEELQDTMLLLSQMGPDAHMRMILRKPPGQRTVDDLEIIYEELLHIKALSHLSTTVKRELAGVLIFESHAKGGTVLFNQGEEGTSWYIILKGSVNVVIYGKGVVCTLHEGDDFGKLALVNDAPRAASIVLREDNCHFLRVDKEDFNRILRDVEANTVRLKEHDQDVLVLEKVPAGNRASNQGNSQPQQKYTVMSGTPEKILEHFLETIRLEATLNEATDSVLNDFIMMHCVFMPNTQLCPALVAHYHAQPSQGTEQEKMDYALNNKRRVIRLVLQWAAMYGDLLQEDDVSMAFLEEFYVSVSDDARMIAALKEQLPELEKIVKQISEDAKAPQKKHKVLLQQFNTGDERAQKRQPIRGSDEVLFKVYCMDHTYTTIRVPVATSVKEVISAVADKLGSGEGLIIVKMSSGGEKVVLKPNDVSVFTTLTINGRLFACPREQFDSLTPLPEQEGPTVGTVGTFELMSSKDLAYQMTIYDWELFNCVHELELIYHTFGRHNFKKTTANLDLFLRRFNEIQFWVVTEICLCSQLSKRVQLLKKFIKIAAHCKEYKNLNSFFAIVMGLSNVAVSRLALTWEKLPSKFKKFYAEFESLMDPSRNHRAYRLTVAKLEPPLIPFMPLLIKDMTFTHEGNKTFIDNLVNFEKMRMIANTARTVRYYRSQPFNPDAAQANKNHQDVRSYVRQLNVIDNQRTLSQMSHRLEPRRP
smiles,measurement,setting,value
CN(CCCCCCCCCCN(C)C(=O)Oc1cccc([N+](C)(C)C)c1)C(=O)Oc1cccc([N+](C)(C)C)c1,Potency,[1],inactive
same,Potency,[2],inactive
same,Potency,[3],inactive
same,Potency,[4],inactive
Oc1cccc(C(Nc2ccccn2)c2ccc3cccnc3c2O)c1Cl (stereo not given),Potency,[1],13.5 µM (active)
same,Potency,[2],10.7 µM (active)
same,Potency,[5],inactive
same,Potency,[6],inactive
same,Potency,[7],inactive
same,Potency,[8],inactive
same,Potency,[9],inactive
CCOc1ccccc1NC(=O)CSc1nc2ccccc2c2nc(CCn3cncc3C)nn12,Potency,[1],10.7 µM (active)
same,Potency,[2],0.952 µM (active)
Cc1ccc(/C=C2\C(=O)C3(C)CCC2C3(C)C)cc1 (stereo not given),Potency,[1],inactive
same,Potency,[2],8.49 µM (active)
same,Potency,[3],inactive
same,Potency,[4],inactive
Cc1ccc(Cn2c(SCC(=O)NCc3ccccc3)nc3ccsc3c2=O)cc1,Potency,[1],6.01 µM (active)
same,Potency,[2],6.74 µM (active)
N#Cc1ccccc1Cn1nnc2c(=O)[nH]c(C3CCCN(S(=O)(=O)c4ccc(F)cc4)C3)nc21 (stereo not given),Potency,[1],0.849 µM (active)
same,Potency,[2],1.69 µM (active)
CCOC(=O)c1cnc2ccc(OC)cc2c1NCCc1ccc(OC)c(OC)c1,Potency,[1],2.39 µM (active)
same,Potency,[2],0.849 µM (active)
CC1(C#N)CCN(c2c(C(=O)N3CCC(C(=O)C4CC4)CC3)cnc3ccc(F)cc23)CC1,Potency,[1],10.7 µM (active)
same,Potency,[2],1.9 µM (active)
COc1ccc2c(c1)CCc1sc(NC(=O)c3cccc(Br)c3)nc1-2,Potency,[1],inactive
same,Potency,[2],5.35 µM (active)
CC1(C)C(/C=C/C=C/C=C/C=C2/N(CCCCS(=O)(=O)O)c3ccc4ccccc4c3C2(C)C)=[N+](CCCCS(=O)(=O)[O-])c2ccc3ccccc3c21,Potency,[1],26.8 µM (active)
same,Potency,[2],13.5 µM (active)
same,Potency,[3],inactive
Cc1ccc(C(=O)c2cn(CC(=O)Nc3ccc4c(c3)OCCO4)c3nc(C)ccc3c2=O)cc1,Potency,[1],inactive
same,Potency,[2],9.52 µM (active)
CCOC(=O)N1CCc2c(sc3c2c(=O)n(Cc2ccccc2)c(=O)n3CC(=O)Nc2ccc(F)cc2)C1,Potency,[1],1.51 µM (active)
same,Potency,[2],2.39 µM (active)
CCCCCCCCC=CCCCCCCCC(=O)NCCOC(=O)CC(C(=O)O)S(=O)(=O)O (stereo not given),Potency,[1],13.5 µM (active)
same,Potency,[2],8.49 µM (active)
same,Potency,[3],inactive
same,Potency,[4],inactive
CCOCCCNC(=O)C(=O)Nc1c2c(nn1-c1ccc(OC)cc1)CSC2,Potency,[1],inactive
same,Potency,[2],10.7 µM (active)

# Source: PubChem BioAssay (NCATS)
